# Assay outcomes deposited in PubChem BioAssay by several laboratories.
# An excerpt weighted towards active compounds, which were near 2.4% of everything screened.
# ADAM17 inh: ADAM17 inhibition, QFRET primary screen; recombinant ADAM17, EDANS/DABCYL FRET peptide cleavage; inhibition, % at 6.95 µM; 0.83% of 370,000 active;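 active = inhibition above the mean of compounds lying between control limits plus 3 SD, set per campaign, cut at about 8.5% in these data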;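 also: 0% = DMSO-only wells as the low control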
# NRP1-CendR mod: NRP-1/CendR interaction modulation; O14786; AID 602438; inhibition, % at 25 µM; FAM-RPARPAR peptide binding to NRP-1, fluorescence polarization; 0.85% of 360,000 active;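 active = inhibition or corrected inhibition above about 18%, plus a signal ratio from 0.5 to 1.5, limit read from the data, passing the limit was not always enough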
# A3A deaminase: human APOBEC3A DNA deaminase inhibition; recombinant A3A, FAM/TAMRA ssDNA deamination fluorescence; inhibition, % at 20 µM; 0.41% of 330,000 active; AID 493011;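 active = at least 40% inhibition at 20 µM here, with at most 30% in a related deaminase screen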;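 also: plate controls were A3A with DMSO for no effect and wells lacking A3A enzyme for full effect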
# Target sequence (P31941 whole entry, looked up): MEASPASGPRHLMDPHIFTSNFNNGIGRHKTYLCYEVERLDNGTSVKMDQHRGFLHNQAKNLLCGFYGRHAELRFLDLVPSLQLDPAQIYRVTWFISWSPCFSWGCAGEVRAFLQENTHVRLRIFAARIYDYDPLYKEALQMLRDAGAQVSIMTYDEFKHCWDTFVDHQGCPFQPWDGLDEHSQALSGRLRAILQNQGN
# ADAM10 inh: inhibits human ADAM10; O14672; recombinant ADAM10, EDANS/DABCYL FRET peptide cleavage, 3 h; inhibition, % at 7 µM; 0.62% of 370,000 active; AID 720582;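 active = inhibition above a per-campaign cutoff equal to the mean of compounds falling between control-based bounds plus 3 SD, cut at about 20% in these data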;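 also: 0% = DMSO wells while the 100% control is not disclosed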
# APOBEC3G inh: APOBEC3G (human) deaminase inhibition. Q9HC16. recombinant A3G, ssDNA deamination FAM/TAMRA fluorescence. inhibition, % at 20 µM. AID 493012. 0.28% of 330,000 active;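 active = inhibition of at least 40% at 20 µM, with no more than 30% in the related APOBEC3A deaminase screen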;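 also: plate controls were DMSO wells with A3G for no effect and wells lacking A3G enzyme for full effect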
# Target sequence (Q9HC16 whole entry, looked up): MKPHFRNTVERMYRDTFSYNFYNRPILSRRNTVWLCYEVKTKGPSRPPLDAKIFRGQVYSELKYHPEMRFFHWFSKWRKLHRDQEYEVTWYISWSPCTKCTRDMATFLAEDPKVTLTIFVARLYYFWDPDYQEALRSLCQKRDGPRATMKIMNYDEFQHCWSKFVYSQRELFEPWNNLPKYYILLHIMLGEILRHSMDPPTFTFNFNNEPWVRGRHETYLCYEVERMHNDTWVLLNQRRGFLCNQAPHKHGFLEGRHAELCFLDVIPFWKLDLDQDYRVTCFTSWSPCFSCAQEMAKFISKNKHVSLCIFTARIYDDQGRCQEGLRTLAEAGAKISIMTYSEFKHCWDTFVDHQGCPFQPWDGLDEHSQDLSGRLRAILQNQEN
# * marks the source's active call; other numbers are inactive results; i = inactive; · = not tested or not shown.
SMILES,ADAM17 inh,NRP1-CendR mod,A3A deaminase,ADAM10 inh,APOBEC3G inh
CC(=O)c1ccc(OCC(=O)Nc2nnc(C3CC3)s2)cc1,-2,29*,·,-12,·
Cc1cc(OCC(=O)NCCCn2ccnc2)c2c(C)cc(=O)oc2c1,-104,20*,-4,-339,-4
Nc1cc2c3c(cccc3c1)C(=O)N(CCN1CCCC1)C2=O,0,32*,·,-2,·
Nc1cc(S(=O)(=O)N2CCOCC2)ccc1Oc1ccc(F)cc1,-3,28*,-1,4,-12
S=C1Nc2ccccc2CS1,-5,-6,·,-5,·
COCCN1C=C2C(=O)C(C)(OC(=O)CCC(=O)OC)C(=O)C=C2C=C1C1CC1 (stereo not given),·,29*,-4,·,-10
CCn1c2ccccc2c2cc([N+](=O)[O-])ccc21,2,29*,-3,8,-6
CCCC1CCC2(CCCN2CCOC(=O)Nc2ccc(Br)cc2)CC1 (stereo not given),-2,·,·,-5,·
Cn1c(=O)c2[nH]c(COc3ccccc3)nc2n(C)c1=O,-40,32*,·,-140,·
O=C(NCc1cccc(F)c1)c1cccc(OC2CCN(C(=O)C3CC3)CC2)c1,-1,24*,-2,3,-4
Cc1ccc[n+](-c2[nH]c(=O)sc2/C=N/N=C(\[O-])CCn2c3ccccc3c3ccccc32)c1,0,14,-3,1,-11
CC1CCCN(C(=O)c2ccc(S(=O)(=O)Nc3ccccc3Cl)cc2)C1 (stereo not given),-3,1,-2,-5,-8
COC(=O)[C@]12C[C@H](CC(=O)NCc3cccs3)C(=O)N(CCC3=CCCCC3)C1=C[C@H](COCc1ccccc1)O[C@@H]2C,5,·,·,13,·
COc1cc(C(=O)N2CCN(c3ccc([N+](=O)[O-])cc3)CC2)ccc1OCc1c(C)noc1C,-2,19*,-3,-5,-5
O=C(NC1CCCC1)C1(C(=O)C2CC2)CC(c2ccccc2C(F)(F)F)=NO1 (stereo not given),3,·,·,10,·
CC(=O)N/N=C/c1cc(C(C)C)cc(/C=N/NC(C)=O)c1O,-11,41*,-3,-28,-9
Cc1noc(C)c1NC(=O)Nc1ccc2c(c1)C(=O)N([C@H](C)CO)C[C@H](C)[C@@H](CN(C)C(=O)NC(C)C)O2,-6,27*,-1,-7,-4
O=C(NCC1COCCO1)C1CCN(S(=O)(=O)c2ccc(Br)s2)CC1 (stereo not given),3,·,·,-9,·
CN1Cc2c(N)cccc2C(c2ccccc2)C1 (stereo not given),-3,30*,5,0,-3
O=C(CCN1CCN(c2ccccc2)CC1)NNC(=O)Cc1ccccc1Cl,-6,37*,2,-9,-6
CCCCCSc1nc(C)c(CC(=O)O)c(=O)[nH]1,1,20*,0,1,0
COc1ccc(OC)c2c1C(=O)CC2C (stereo not given),-334,-4,·,i,·
CCC(=O)OCCCN1CCC2(CCCCC2)C1=O,1,·,·,4,·
CC(=O)Nc1ccc(C(=O)OCC(=O)c2cccc([N+](=O)[O-])c2)cc1,4,1,-1,5,-7
CCS(=O)(=O)Nc1ccc2c(c1)C(=O)N(C)[C@@H]1CC[C@H](CC(=O)N[C@@H]3CCN(Cc4ccccc4)C3)O[C@H]1CO2,-6,·,·,-14,·
SMILES,ADAM17 inh,NRP1-CendR mod,A3A deaminase,ADAM10 inh,APOBEC3G inh
Cc1cc(=O)n2nc(N3CCCC(C(=O)N4CCOCC4)C3)sc2n1 (stereo not given),1,44*,-2,1,-2
Cc1cc(Br)c2nc(-c3ccc(F)cc3)c(Cc3cccc(Cl)c3)n2c1,-3,·,·,-9,·
CSCCC(NS(=O)(=O)c1ccc2c(c1)OCCO2)C(=O)N(C)Cc1ccc(C)cc1 (stereo not given),-4,37*,-6,6,-10
O=C1OC(c2ccc3ccccc3c2O)(c2ccc3ccccc3c2O)c2ccccc21,4,26*,·,2,·
Cc1ccc(S(=O)(=O)N2CCCCC2)cc1NC(=O)CSCC(=O)O,0,59*,2,-3,-6
Cc1c(OCc2ccccc2)c(=O)ccn1Cc1ccccc1,-4,4,-2,3,-6
COc1ccc(Cc2nnc(N/N=C/c3ccc(Br)cc3)[nH]c2=O)cc1OC,-4,-5,2,-5,-4
COc1cccc(NC(=O)CSc2nc(O)c(C)c(=O)n2-c2ccc(C)cc2)c1,1,24*,-2,-5,-15
COc1cc2c(cc1OC)C(=O)CCS2,-88,31*,1,-238,-1
CC1CCN(C(=O)c2nc[nH]c2C(=O)N2CCC(C)CC2)CC1,3,36*,0,-5,-8
O=S1(=O)c2ccc(Br)cc2OC[C@@H](Cc2ccccc2)N1Cc1cn(CCC2OCCCO2)nn1,-1,·,·,-1,·
CC(=C\C=O)/C(C)=C/CC[C@@H]1O[C@@H]2C[C@@H]3O[C@](C)(C[C@H]4C[C@H](O)[C@@H]5O[C@@H]6C[C@H](O)[C@@H](C)O[C@@]6(C)CC[C@H]5O4)[C@@H](O)CC[C@@]3(C)O[C@H]2[C@@H](O)[C@@H]1C,-8,·,·,-7,·
CCOC(=O)c1csc(NC(=O)c2ccc3c(c2)OCCO3)n1,·,29*,-3,·,-3
CC1(OC(=O)c2cccs2)C(=O)C=C2C=C3CCCN3C=C2C1=O (stereo not given),·,41*,80,·,67
C[C@H](CO)N1C[C@H](C)[C@@H](CN(C)S(C)(=O)=O)Oc2ccc(NC(=O)NC3CCCCC3)cc2C1=O,8,31*,-1,4,-8
COC(=O)CCCC1=CC2=CC(=O)C(C)(OC(=O)c3cccs3)C(=O)C2=CN1CCCOC(C)C (stereo not given),2,28*,-2,-11,-6
CC1(C(O)(C#CC[N+]2(C)CCCCC2)c2ccccc2)CCCC1 (stereo not given),-2,21,82,-3,34
c1ccc(-c2csc(Nc3ccc4c(c3)OCO4)n2)cc1,6,24*,·,12,·
O=S1(=O)c2ccc(N3CCC[C@H]3CO)cc2O[C@@H]2CCN1C2,-4,·,·,-3,·
C[C@H]1[C@@H](N(C)Cc2cccs2)CC[C@@]23CCCN2C(=O)CCC[C@@H]13,-2,·,·,0,·
O=C(Nc1cc(S(=O)(=O)N2CCOCC2)ccc1N1CCCCC1)c1ccccc1,-1,-5,-4,-7,-8
O=C(OCc1ccccc1)N1C=CC2CC1c1c(Cl)cccc12 (stereo not given),-4,6,·,-12,·
COc1ccc(NC(=O)Nc2ccc(Br)cn2)cc1,-2,24*,0,9,-1
CC(C)c1ccc(OCC(=O)NN2C(=O)c3ccccc3C2=O)c(Br)c1,2,-14,-2,-7,-12
O=C(NCc1cccs1)c1ccc(S(=O)(=O)N2CCOCC2)cc1,-3,21*,-7,3,0
CCOC(=O)C1Nc2ccccc2C2C(O)C(O)CC12 (stereo not given),3,27*,-4,-6,-2
O=C(N1CCc2ccccc2C1)n1cc(C(O)(c2ccccc2)c2ccccc2)nn1,4,·,·,9,·
CC(=O)N1CC(C)Sc2ccc(S(=O)(=O)NC3CCCCC3C)cc21 (stereo not given),-1,21*,-1,1,-6
CCCCOC(=O)CCN1C(=O)/C(=C2\SC(=S)N(CCC(=O)OCCCC)C2=O)SC1=S,-6,28*,-1,-10,-5
CC(C)NC(=O)N(C)C[C@H]1Oc2ccc(NC(=O)Nc3ccc4c(c3)OCO4)cc2C(=O)N([C@H](C)CO)C[C@@H]1C,-2,29*,-1,-5,-8
